Screening results: PubChem, The Scripps Research Institute Molecular Screening Center
CHRM1 agonist: human M1 muscarinic receptor agonists, primary screen, Fluo-8 calcium fluorescence, CHO-K1 cells, HTS. Muscarinic acetylcholine receptor M1 (Homo sapiens), P11229. CHO-K1 hM1, agonist mode; 0% DMSO, 100% acetylcholine EC100. activation, % at 3 µM. 360,000 compounds, 0.33% hits. AID 588814, 2011;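 active = activation above the run's mean compound activation plus 3 SD, cut at about 16% in these data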;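 also: peak over basal fluorescence ratio within a 140 s kinetic read after compound addition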
Target sequence (P11229 whole entry, looked up): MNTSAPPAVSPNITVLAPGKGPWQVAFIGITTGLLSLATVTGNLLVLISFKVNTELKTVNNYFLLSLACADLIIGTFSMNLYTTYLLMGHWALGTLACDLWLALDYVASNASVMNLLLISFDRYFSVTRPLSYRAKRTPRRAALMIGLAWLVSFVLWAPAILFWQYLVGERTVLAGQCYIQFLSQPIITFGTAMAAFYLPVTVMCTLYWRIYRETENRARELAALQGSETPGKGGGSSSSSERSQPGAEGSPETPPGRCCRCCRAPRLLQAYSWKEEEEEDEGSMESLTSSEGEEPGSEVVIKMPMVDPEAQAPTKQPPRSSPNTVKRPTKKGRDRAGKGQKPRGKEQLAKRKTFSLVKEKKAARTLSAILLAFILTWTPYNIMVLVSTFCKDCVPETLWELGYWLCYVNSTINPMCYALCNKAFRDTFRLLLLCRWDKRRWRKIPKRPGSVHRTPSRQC
CHRM1 PAM: human M1 muscarinic receptor positive allosteric modulators, primary screen, CHO-K1 cells, Fluo-8 calcium fluorescence, 1536-well; Muscarinic acetylcholine receptor M1 (Homo sapiens), P11229; activation, % at 3 µM; 360,000 compounds, 0.088% hits; CHO-K1 hM1, ACh EC20; 0% = ACh EC20, 100% = maximal ACh; in the data active = activation above about 19%, passing the limit was not always enough
M1 PAM parental: nonselective calcium activators in parental CHO-K1 cells, primary screen, counter-screen for M1 PAM project, cell-based, Fluo-8 calcium fluorescence, full deck, 1536-well | ATP EC20; 0% at ATP EC20, 100% at ATP max | activation, % at 3 µM | 360,000 compounds, 0.02% hits | AID 602247, 2012;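 active = activation above the run cutoff, the mean activation of all test compounds plus 3 SD, cut at about 40% in these data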;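 also: peak over basal fluorescence ratio in a 140 s read after ATP addition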
M1 antag: human M1 muscarinic receptor antagonists, primary screen, CHO-K1 cells, Fluo-8 calcium fluorescence, 1536-well; 360,000 compounds, 1.3% hits; CHO-K1 hM1, ACh EC80 antagonist; AID 588852, 2011; Muscarinic acetylcholine receptor M1 (Homo sapiens), P11229; inhibition, % at 3 µM;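 active = percent inhibition above its own plate's cutoff, namely the mean of that plate's compound wells plus 3 SD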;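 also: peak over basal fluorescence ratio during 140 s after agonist addition; 0% = ACh EC80 plus DMSO and 100% = DMSO alone without agonist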
CHO-K1 Ca antag: nonselective inhibitor or artifact in parental CHO-K1 cells | ATP-induced calcium, Fluo-8 fluorescence | inhibition, % at 3 µM | 360,000 compounds, 0.6% hits;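 active = inhibition above a per-plate cutoff, the plate's mean sample inhibition plus 3 SD, cut at about 24% in these data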;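 also: 0% = DMSO plus EC80 ATP and 100% = DMSO alone without ATP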
M1 ag parental: counter-screen for M1 agonists: effect in parental CHO-K1 cells; Fluo-8 calcium fluorescence; scaled to maximal ATP response, vehicle zero; activation, % at 3 µM; 360,000 compounds, 0.48% hits; in the data active = activation above about 15%;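 also: untransfected CHO-K1 host cells lacking M1 receptor as counterscreen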
An asterisk follows results filed as active. Most compounds without a hit are left out; they make up all but 2.3% or so of the library.

SMILES	CHRM1 agonist	CHRM1 PAM	M1 PAM parental	M1 antag	CHO-K1 Ca antag	M1 ag parental
NC(=O)c1ccsc1NC(=O)COC(=O)Cc1c[nH]c2ccccc12	7.2	-12.6	-18.5	20.2	19.7	13.3
C=CC#CC[N+]1(CC#Cc2ccccc2)CCOCC1	-12.7	-3.1	2.6	-2.6	0.5	-0.5
O=C(COC(=O)C(CO)NS(=O)(=O)c1ccc(Br)cc1)Nc1ccc2c(c1)OCCO2 (stereo not drawn)	-6.3	5.4	6.0	-7.2	-11.3	0.3
CC(C)c1nnc(NC(=O)CCC(=O)N2CCN(C3CCCCC3)CC2)s1	22.0*	-12.2	2.4	9.4	-11.5	0.6
CSc1ccc(CN2CCN(C3CCCC3)C(CCO)C2)cc1 (stereo not drawn)	-8.6	-25.7	18.9	60.1*	-19.6	0.8
Nc1ccc(NC(=O)c2ccccc2)c2c1C(=O)c1ccccc1C2=O	-3.8	-1.8	-9.5	8.7	26.0*	-0.1
CC(=O)c1ccc(OCc2cc(C(=O)N3CCC(Oc4ccccc4C)CC3)no2)cc1	-1.8	-6.1	-15.2	0.1	-12.1	2.5
Fc1ccc(Oc2ccc3nnc(C(F)(F)F)n3n2)cc1	-12.0	8.7	30.0	-7.3	-7.6	1.0
CCOc1ccccc1C(=O)NC1CC2CCCC(C1)N2Cc1ccc(C)cc1 (stereo not drawn)	-9.3	-23.8	1.4	42.9*	-4.3	-0.3
CNC(=O)Nc1cccc(C(F)(F)F)c1	-1.2	5.6	15.0	1.1	-6.5	1.3
COc1ccc(NC(=O)c2ccc3ccccc3c2OC)cc1	-3.1	0.0	10.5	3.4	-3.7	22.0*
CCN(CC)CCSc1nnc(Nc2ccccc2)n1-c1ccccc1	-14.4	-36.2	1.4	95.6*	3.8	-0.1
c1ccc2c(c1)CSc1ccccc1N2	-7.6	2.2	4.2	-14.8	0.1	-0.4
CCCn1ncc(CN2CCC(n3nccc3NC(=O)CCc3ccccc3)CC2)c1C	-5.3	-0.2	16.4	2.5	-10.1	2.0
O=C(O)CCC(=O)N1CCN(c2ncccc2C(F)(F)F)CC1	-4.0	1.4	-17.4	-8.0	8.9	1.0
CCOc1ccccc1-c1c2cc(O)c(=O)cc-2oc2cc(O)c(O)cc12	17.5*	-4.2	11.5	0.8	3.1	16.6*
O=C(Nc1ccc(N2CCN(C(=O)c3ccco3)CC2)c(Cl)c1)c1cc2ccccc2o1	1.1	-10.6	16.4	37.3*	7.8	6.2
CCN=C1SC(C(=O)Nc2ccc(OC)cc2)CC(=O)N1CC (stereo not drawn)	-1.0	-20.0	0.5	31.7*	19.2	5.4
CCOc1ccc(-c2noc(-c3csc([C@@H]4O[C@H](CO)[C@H](O)[C@H](O)[C@H]4O)n3)n2)cc1	-1.0	4.4	4.5	-13.6	0.3	0.3
Cc1ccccc1-c1nc(NC(C)C)nc2ccsc12	-8.6	-9.9	11.4	1.7	-3.2	0.0
Cn1ccnc1SCC(=O)Nc1cc(F)ccc1F	-2.3	7.3	4.7	-5.9	2.6	0.6
Cc1ccc(-n2nc(C)c3c2OC(N)=C(C#N)C3c2ccc(C)o2)cc1 (stereo not drawn)	-1.0	-4.7	-7.5	-2.8	-1.9	-0.4
Cc1ccccc1OCC(=O)Nc1ccc2c(c1)C(=O)N(CCC(=O)O)C2=O	7.8	26.2*	-13.9	-17.0	-5.3	-0.3
CC1CCCCC12NC(=O)N(CC(=O)NCc1cccs1)C2=O (stereo not drawn)	-4.7	0.6	-4.7	-4.8	25.1*	1.8
COc1ccc(NC(=O)CN(c2ccc(F)cc2)S(=O)(=O)c2ccccc2)c(OC)c1	-4.8	0.2	22.7	-0.2	-5.6	0.9
SMILES	CHRM1 agonist	CHRM1 PAM	M1 PAM parental	M1 antag	CHO-K1 Ca antag	M1 ag parental
COc1ccc(CN2C(=O)C(CC(=O)NC3CCCC3)CC(C(=O)N3CCOCC3)=C2C)cc1 (stereo not drawn)	-5.8	-2.0	-5.2	10.2	23.8*	-0.2
Cc1cc(-c2nnc(SCC(=O)Nc3ccccc3C(F)(F)F)o2)c(C)n1-c1ccccc1	17.0*	-7.9	7.0	-11.9	-6.2	6.6
Cc1ccc(C)c(S(=O)(=O)N/N=C/c2ccc(N3CCOCC3)cc2)c1	-2.3	0.4	-4.3	1.9	-8.7	0.4
O=C(CSc1n[nH]c(=O)n1C1CC1)Nc1cc(Cl)ccc1Oc1ccccc1	2.4	-15.7	4.1	45.9*	25.1*	7.8
CCOC(=O)c1cc2occc2n1Cc1c(F)cccc1Cl	-4.1	5.2	17.5	-14.2	-8.9	0.0
O=C1CSC(=Nc2ccc(Cl)cc2)N1Cc1ccco1	-3.7	-6.4	-20.4	14.3	28.6*	3.6
COCc1cccc(-c2csc(C(O)c3ccccc3)n2)c1 (stereo not drawn)	1.3	-5.0	-3.2	2.0	15.3	6.8
CCCCn1c(N)c(N(CC)C(=O)c2cc(OC)cc(OC)c2)c(=O)[nH]c1=O	-5.8	4.4	6.0	0.4	-2.5	16.4*
Cc1cc(C)cc(C(=O)NC(CC(N)=O)c2ccc(NCC3CC3)c([N+](=O)[O-])c2)c1 (stereo not drawn)	-2.7	6.5	24.9	-0.9	-15.3	0.9
OCCC1CN(Cc2cnc(-c3ccccc3)s2)CCN1C1CCCC1 (stereo not drawn)	-9.7	-27.7	-10.4	38.8*	13.5	-0.1
C[C@]1(CO)CCC[C@@]2(C)C1CC[C@@H](CO)[C@@H]2CCc1ccoc1 (stereo partly drawn)	7.8	-2.6	-4.0	3.8	29.9*	13.9
CN(C)C=Nc1c(Br)cc(Br)c2nonc12	45.1*	-19.4	4.2	13.6	17.2	18.2*
Cc1cccc(NNC(=S)Nc2ccccc2)c1	-3.4	7.5	-11.4	2.2	24.6*	-0.6
CCOC(=O)C1=C(C)Nc2nc3ccccc3n2C1c1ccc(O)cc1 (stereo not drawn)	-0.9	1.8	0.3	-2.6	-6.1	0.4
Cc1ccc(S(=O)(=O)NN=Cc2ccco2)cc1	-0.6	1.4	3.6	-11.6	-12.4	-0.2
O=C(Nc1ccc(OC(F)F)cc1)Nc1cccc(C(F)(F)F)c1	0.8	-18.9	-0.9	23.8*	26.8*	9.8
